Measured values as given in PubChem BioAssay (NCATS).
A number with no mark means an inactive call. Records with an inconclusive call do not appear. Activity calls are given as the source filed them. Unless noted, the call rests on the fitted dose curve; in most records, active means well fitted curve in the direction sought with a large enough effect; inconclusive means small, poorly fitted or top-dose-only effect, or another doubt; inactive means no such curve, though single readings can be large; an effect the other way counts as inactive or inconclusive.

Legend:
[1] = biological target: Lysosomal acid glucosylceramidase (Homo sapiens) (UniProt P04062); assay: Glucocerebrosidase-p2 (AID 348; in the data active means potency below about 10 µM; further: potency means the concentration at half of the fitted maximal effect); conditions: purified GBA, blue fluorogenic substrate, 40 min
Summary of the method: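 Compounds titrated from 0.6 nM upwards against 0.2 nM enzyme in pH 5.9 citric acid/KH2PO4, taurocholate, tween-20; blue fluorogenic substrate 80 uM, 40 min room temperature, stopped and read Ex 365/Em 440 for AC50.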

[2] = AP1 Signaling Pathway (AID 357; active means well fitted curve in either direction with a large enough effect, not every such curve was filed as active;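 further: ME-180 reporter cells stimulated with EGF at its EC50 level; on the % scale 0 is the no-effect control and ±100 the full control effect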); conditions: ME-180 AP-1-bla reporter, EGF-induced, beta-lactamase ratio, 5 h; at 7.69 µM (top of the series) unless noted
Summary of the method: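 AP-1-bla ME-180 cells, Opti-MEM + 0.5% dialyzed FBS, plated overnight 37 °C. Cpd titration + EC50 EGF, 5 h 37 °C. CCF4 2.5 h RT; ex 405, em 460/530 ratio → %activity, AC50.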

[3] = biological target: Cytochrome P450 1A2 (Homo sapiens) (UniProt P05177); assay: p450-cyp1a2 (AID 410; calls by dose curve; further: potency means the concentration at half of the fitted maximal effect;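 on activity change, negative = inhibition: -100% = full effect of reference inhibitor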); conditions: recombinant CYP1A2, luciferin-ME demethylation, luminescence; series mostly up to 57 µM
Summary of the method: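 Inhibition was calculated relative to 57 uM furafylline (full inhibition). The reaction used human CYP1A2 at 20nM with Luciferin-ME at its Km, 100uM, driven by an NADPH-regenerating system for 60 min at room temperature.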

[4] = NFAT Signaling Pathway (AID 444; active means well fitted curve in either direction with a large enough effect, not every such curve was filed as active;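 further: carbachol stimulus at about its EC50 of 1 µM final; on the % scale 0 is the no-effect control and ±100 the full control effect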); conditions: Jurkat NFAT-bla M1, carbachol, beta-lactamase ratio, 5 h; at 7.69 µM (top of the series) unless noted
Summary of the method: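 Read-out: CCF4 FRET ratio (460 nm/530 nm) after 1 h RT dye loading, used for %activity and AC50 from titration series. Cells: Jurkat NFAT-β-lactamase/M1 line, treated with compound plus 1 uM carbachol for 5 h, 37 °C.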

[5] = Stat Signaling Pathway (AID 446; active means well fitted curve in either direction with a large enough effect, not every such curve was filed as active;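 further: ME-180 cervical cancer cells given 40 pM IL-6 alongside compound; SIE-controlled beta-lactamase reporter measured as 460/530 nm FRET emission ratio; on the % scale 0 is the no-effect control and ±100 the full control effect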); conditions: ME-180 SIE beta-lactamase reporter, IL-6 stimulated, 5 h; at 7.69 µM (top of the series) unless noted
Summary of the method: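 ME-180 cells carrying a SIE-driven beta-lactamase reporter are stimulated with 40 pM IL-6 for 5 h at 37C in the presence of compound. The 460/530 nm FRET substrate ratio is read after 2.5 h at RT. Data are normalised to 300 pM IL-6 and to 125 nM JAK inhibitor controls.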

[6] = biological target: Glucocorticoid receptor (Homo sapiens) (UniProt P04150); assay: GR-GFP Redistribution (AID 450;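 active means compounds whose dose series gives a full or clear partial fitted curve of increased nuclear translocation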; further: potency means the concentration at half of the fitted maximal effect); conditions: U2OS GR-GFP nuclear translocation, laser cytometry, 2 h
[7] = biological target: Glucocorticoid receptor (Homo sapiens) (UniProt P04150); assay: GR-EFC Redistribution (AID 451; calls by dose curve; further: potency means the concentration at half of the fitted maximal effect); conditions: CHO-K1 GR-EFC translocation, beta-gal luminescence, 2 h
Summary of the method: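 Translocation of GR-ED fusion to nuclear EA restores b-gal, read by luminescence after 1 h room-temperature detection. Engineered CHO-K1 biosensor cells, 1,000/well, exposed 2 h at 37 C to titrations up to 46 uM final.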

[8] = biological target: Mitogen-activated protein kinase 10 (Mus musculus) (UniProt Q61831); assay: JNK3 AlphaScreen Assay (AID 530; active means well fitted curve in either direction with a large enough effect, not every such curve was filed as active;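 further: kinase came from lysate of stimulated human HepG2 cells; signal reports phosphorylation of biotinylated GST-cJun 1-79 at Ser73 with 10 µM ATP; on the % scale 0 is the no-effect control and ±100 the full control effect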); conditions: JNK3 lysate, c-Jun phosphorylation; series mostly up to 57.1 µM
Summary of the method: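 Room-temperature AlphaScreen kinase assay; pre-activated HepG2 lysate as JNK3 source, biotin-GST-cJun(1-79) substrate, 10 uM ATP, compound 15 min preincubation.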

[9] = biological target: 3',5'-cyclic-AMP phosphodiesterase 4B (Homo sapiens) (UniProt Q07343); assay: qHTS Assay for Inhibitors of PDE-IV (AID 607; active means well fitted activation curve with a large enough effect in the main read-out, with a control signal flat, not every such curve was filed as active; further: % of control where 0% means no effect); conditions: HEK293 ACTOne CNG channel cells, membrane potential fluorescence; series mostly up to 22.9 µM
Summary of the method: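 HEK293 ACTOne cells with CNG channel (1000/well), endogenous PDE4; membrane potential dye, compounds up to 22.9 uM final. Fluorescence Ex 535/Em 590; RO 20-1724 (100 uM final) as reference.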

[10] = biological target: Cytochrome P450 2C9 (Homo sapiens) (UniProt P11712); assay: qHTS Assay for Inhibitors and Substrates of Cytochrome P450 2C9 (AID 883); conditions: recombinant CYP2C9, luciferin-H luminescence, 60 min; series mostly up to 57.1 µM; further: on the % scale 0 is the no-effect control and ±100 the full control effect; nearly all actives have a fitted effect of over 60% in size
Summary of the method: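 Inhibition of CYP2C9 is scored as loss of luminescence, with 57uM sulphaphenazole defining 100% inhibition. Substrate Luciferin-H is used at 100uM, equal to its KM; enzyme at 10nM in 25mM KPO4, 60 min at 37C with NADPH regeneration.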

[11] = biological target: Cytochrome P450 3A4 (Homo sapiens) (UniProt P08684); assay: qHTS Assay for Activators of Cytochrome P450 3A4 (AID 885); conditions: recombinant CYP3A4, Luciferin-PPXE luminescence, 60 min; series mostly up to 57.1 µM; further: nearly all actives have a fitted effect of over 65% in size
Summary of the method: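 Human CYP3A4 (20 nM) with Luciferin-PPXE at 25 uM (its KM) in 200 mM KPO4; 10 min compound preincubation, then NADPH regeneration and 60 min reaction at RT. Luciferin read by luminescence; normalized to 57 uM ketoconazole full inhibition.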

[12] = qHTS Assay for Identification of Small Molecule Agonists for Hypoxia Response Element Signaling Pathway (AID 914; active means well fitted activation curve with a large enough effect in the signal ratio, with a control signal flat, not every such curve was filed as active; the % refers to the signal ratio; further: % of control where 0% means no effect); conditions: ME-180 (cervical carcinoma) HRE-bla reporter, beta-lactamase ratio, CoCl2, 17 h; activation: stronger effect = higher value
Summary of the method: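 A beta-lactamase reporter under hypoxia response element control in ME-180 cells served as the system. Compound titrations plus EC50 CoCl2 ran 17 h at 37 degrees Celsius; AC50 values were fitted from %Activity.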

[13] = biological target: Dual specificity protein kinase CLK4 (Homo sapiens) (UniProt Q9HAZ1); assay: qHTS Assay for Inhibitors of CDC-like Kinase 4 (ADP-Glo Assay) (AID 1771); conditions: recombinant CLK4, ADP-Glo luminescence; series mostly up to 80 µM; further: potency means the concentration at half of the fitted maximal effect; nearly all actives have a fitted effect of over 70% in size
Summary of the method: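 Kinase reaction: Clk4 at 25 nM, RS repeat peptide substrate at 100 uM, ATP at 1 uM, 1 hr, room temperature. Product ADP detected as luciferase signal via ADP-Glo.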

[14] = biological target: Ubiquitin carboxyl-terminal hydrolase 1 (Homo sapiens) (UniProt O94782); assay: Inhibitors of USP1/UAF1: Pilot qHTS (AID 504865); conditions: purified USP1/UAF1, Ub-rhodamine cleavage fluorescence; series mostly up to 54.9 µM; further: nearly all actives have a fitted effect of over 35% in size; further: potency means the concentration at half of the fitted maximal effect
Summary of the method: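 Kinetic fluorescence assay: 1nM USP1/UAF1, 15 min compound preincubation, then 150nM Ub-Rho; 480/540 nm.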

[15] = Primary qHTS for small molecule stabilizers of the endoplasmic reticulum resident proteome: Secreted ER Calcium Modulated Protein (SERCaMP) assay (AID 1508630); conditions: SH-SY5Y GLuc-SERCaMP (Gaussia luciferase released on ER calcium loss) secretion, thapsigargin, luminescence; series mostly up to 38.4 µM; further: on the % scale 0 is the no-effect control and ±100 the full control effect
Summary of the method: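 GLuc-SERCaMP-expressing SH-SY5Y cells, pretreated 16 h with compound, are challenged with thapsigargin to empty ER calcium stores; after 4 h, coelenterazine is added directly to the medium and luminescence is imaged.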

[16] = biological target: Cytochrome P450 3A4 (Homo sapiens) (UniProt P08684); assay: qHTS Assay for Inhibitors and Substrates of Cytochrome P450 3A4 (AID 884); conditions: recombinant CYP3A4, Luciferin-PPXE luminescence; series mostly up to 57.1 µM; further: potency means the concentration at half of the fitted maximal effect; nearly all actives have a fitted effect of over 50% in size
Summary of the method: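 20 nM human CYP3A4 with 25 uM Luciferin-PPXE (at KM) in 200 mM KPO4, preincubated 10 min with compound; NADPH regeneration started a 60 min RT reaction. Luciferin detected by luminescence, normalized to 57 uM ketoconazole as full inhibition.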

[17] = biological target: Cytochrome P450 2C19 (Homo sapiens) (UniProt P33261); assay: qHTS Assay for Inhibitors and Substrates of Cytochrome P450 2C19 (AID 899); conditions: recombinant CYP2C19, luciferin-H EGE luminescence; series mostly up to 57.1 µM; further: potency means the concentration at half of the fitted maximal effect; nearly all actives have a fitted effect of over 60% in size
Summary of the method: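 5nM enzyme + 10uM Luciferin-H EGE (=KM), 50mM KPO4; cpd pin-transferred, 10 min 37C; NADPH regen, 60 min 37C; stopped w/ luciferin detection reagent, 20 min; luminescence. Normalized to 57uM ketoconazole (AC100).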

[18] = biological target: Dual specificity protein kinase CLK4 (Homo sapiens) (UniProt Q9HAZ1); assay: qHTS Assay for Inhibitors of CDC-like Kinase 4 (ADP-FP Assay) (AID 1795); conditions: Transcreener ADP fluorescence polarization; series mostly up to 50 µM;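 further: recombinant human CLK4 phosphorylating RS repeat peptide at 1 µM ATP; on the % scale 0 is the no-effect control and ±100 the full control effect; nearly all actives have a fitted effect of over 60% in size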
Summary of the method: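 Inhibition of ADP formation by 6.25 nM Clk4 is measured using 1 uM ATP and 100 uM RS repeat peptide over one hour. Produced ADP displaces a fluorescent tracer from antibody, lowering polarization.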

[19] = biological target: Cytochrome P450 2D6 (Homo sapiens) (UniProt P10635); assay: qHTS Assay for Inhibitors and Substrates of Cytochrome P450 2D6 (AID 891); conditions: recombinant CYP2D6, luciferin-ME EGE luminescence; series mostly up to 57.1 µM; further: potency means the concentration at half of the fitted maximal effect; nearly all actives have a fitted effect of over 60% in size
Summary of the method: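 Human CYP2D6 (5 nM) with 30 uM Luciferin-ME EGE (at Km) in 100 mM KPO4, compound preincubated 10 min, then NADPH regeneration system for 60 min at room temperature. Luciferin read by luminescence; normalized to 1.43 uM quinidine.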

Chain of Ubiquitin carboxyl-terminal hydrolase 1 (Homo sapiens) (O94782 whole entry, looked up): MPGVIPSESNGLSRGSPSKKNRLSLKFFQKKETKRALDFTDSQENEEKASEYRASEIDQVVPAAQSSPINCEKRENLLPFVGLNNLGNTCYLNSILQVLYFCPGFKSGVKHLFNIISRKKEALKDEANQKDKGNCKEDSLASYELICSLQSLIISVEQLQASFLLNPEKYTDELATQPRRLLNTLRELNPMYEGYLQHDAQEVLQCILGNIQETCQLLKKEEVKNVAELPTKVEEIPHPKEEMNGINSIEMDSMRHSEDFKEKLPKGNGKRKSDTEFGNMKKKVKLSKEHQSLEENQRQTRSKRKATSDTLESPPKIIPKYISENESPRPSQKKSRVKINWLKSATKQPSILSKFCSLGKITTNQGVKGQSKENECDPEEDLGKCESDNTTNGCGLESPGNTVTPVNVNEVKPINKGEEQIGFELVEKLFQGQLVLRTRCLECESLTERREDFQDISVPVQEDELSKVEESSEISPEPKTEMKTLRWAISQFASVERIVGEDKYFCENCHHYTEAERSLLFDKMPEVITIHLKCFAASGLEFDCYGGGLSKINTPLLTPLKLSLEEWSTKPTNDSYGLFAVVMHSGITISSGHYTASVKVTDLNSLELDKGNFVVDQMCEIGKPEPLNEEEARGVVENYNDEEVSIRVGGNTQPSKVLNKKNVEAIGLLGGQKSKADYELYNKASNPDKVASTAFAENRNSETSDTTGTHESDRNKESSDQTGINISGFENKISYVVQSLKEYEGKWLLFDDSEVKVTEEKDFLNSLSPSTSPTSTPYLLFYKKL
Chain of Glucocorticoid receptor (Homo sapiens) (P04150 whole entry, looked up, the tested form may be a part): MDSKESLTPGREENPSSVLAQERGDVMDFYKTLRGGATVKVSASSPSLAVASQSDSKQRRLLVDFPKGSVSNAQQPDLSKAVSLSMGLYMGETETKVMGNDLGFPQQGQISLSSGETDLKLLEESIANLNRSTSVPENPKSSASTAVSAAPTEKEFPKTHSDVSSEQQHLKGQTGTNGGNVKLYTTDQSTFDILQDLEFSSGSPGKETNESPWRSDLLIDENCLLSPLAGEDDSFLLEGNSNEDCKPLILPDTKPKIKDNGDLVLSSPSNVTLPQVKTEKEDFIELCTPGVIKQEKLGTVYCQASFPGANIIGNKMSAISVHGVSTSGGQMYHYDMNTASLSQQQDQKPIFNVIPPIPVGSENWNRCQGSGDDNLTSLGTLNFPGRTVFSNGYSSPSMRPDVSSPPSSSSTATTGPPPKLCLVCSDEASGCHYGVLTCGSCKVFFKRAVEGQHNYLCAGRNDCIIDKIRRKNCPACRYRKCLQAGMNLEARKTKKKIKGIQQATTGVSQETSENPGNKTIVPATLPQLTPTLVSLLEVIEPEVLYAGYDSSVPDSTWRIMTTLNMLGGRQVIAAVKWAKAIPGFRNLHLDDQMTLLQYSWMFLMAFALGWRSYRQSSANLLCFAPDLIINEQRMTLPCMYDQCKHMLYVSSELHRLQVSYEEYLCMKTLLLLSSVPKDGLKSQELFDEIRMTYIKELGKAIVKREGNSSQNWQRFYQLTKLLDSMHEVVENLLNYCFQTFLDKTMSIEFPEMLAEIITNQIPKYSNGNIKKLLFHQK
Chain of 3',5'-cyclic-AMP phosphodiesterase 4B (Homo sapiens) (Q07343 whole entry, looked up): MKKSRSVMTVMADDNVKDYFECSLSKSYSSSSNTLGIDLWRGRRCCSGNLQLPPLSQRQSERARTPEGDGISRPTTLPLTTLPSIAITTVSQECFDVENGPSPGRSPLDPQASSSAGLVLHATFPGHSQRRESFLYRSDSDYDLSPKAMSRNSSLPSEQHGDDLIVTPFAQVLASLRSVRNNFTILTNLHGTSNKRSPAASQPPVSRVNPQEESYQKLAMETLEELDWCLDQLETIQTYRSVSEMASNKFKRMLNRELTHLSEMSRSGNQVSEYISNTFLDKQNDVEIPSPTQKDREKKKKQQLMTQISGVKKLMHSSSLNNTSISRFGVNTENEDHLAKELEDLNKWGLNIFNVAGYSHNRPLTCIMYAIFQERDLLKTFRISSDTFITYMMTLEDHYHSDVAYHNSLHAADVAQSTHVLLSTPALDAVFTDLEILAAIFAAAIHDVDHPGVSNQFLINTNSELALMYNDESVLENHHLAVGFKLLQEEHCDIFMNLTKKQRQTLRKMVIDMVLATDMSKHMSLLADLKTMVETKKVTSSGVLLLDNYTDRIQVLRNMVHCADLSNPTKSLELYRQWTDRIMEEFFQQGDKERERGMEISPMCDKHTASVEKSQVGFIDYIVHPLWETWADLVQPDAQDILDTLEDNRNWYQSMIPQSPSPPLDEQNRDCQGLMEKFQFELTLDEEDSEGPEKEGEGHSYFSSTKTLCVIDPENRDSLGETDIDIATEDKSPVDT
Chain of Cytochrome P450 2C19 (Homo sapiens) (P33261 whole entry, looked up): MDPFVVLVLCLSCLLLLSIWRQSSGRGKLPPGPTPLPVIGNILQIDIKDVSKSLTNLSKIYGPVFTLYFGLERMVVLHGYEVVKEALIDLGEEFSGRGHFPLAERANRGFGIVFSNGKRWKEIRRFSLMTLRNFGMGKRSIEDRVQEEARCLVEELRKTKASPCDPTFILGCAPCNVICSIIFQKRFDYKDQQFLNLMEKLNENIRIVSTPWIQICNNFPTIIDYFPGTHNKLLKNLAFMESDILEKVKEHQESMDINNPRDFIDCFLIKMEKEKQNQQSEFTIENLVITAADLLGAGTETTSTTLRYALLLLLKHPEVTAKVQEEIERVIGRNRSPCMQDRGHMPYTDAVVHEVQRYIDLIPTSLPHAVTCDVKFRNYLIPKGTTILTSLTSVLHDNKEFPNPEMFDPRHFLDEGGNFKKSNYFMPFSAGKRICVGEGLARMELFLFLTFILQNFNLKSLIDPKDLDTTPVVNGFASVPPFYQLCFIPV
Chain of Dual specificity protein kinase CLK4 (Homo sapiens) (Q9HAZ1 whole entry, looked up): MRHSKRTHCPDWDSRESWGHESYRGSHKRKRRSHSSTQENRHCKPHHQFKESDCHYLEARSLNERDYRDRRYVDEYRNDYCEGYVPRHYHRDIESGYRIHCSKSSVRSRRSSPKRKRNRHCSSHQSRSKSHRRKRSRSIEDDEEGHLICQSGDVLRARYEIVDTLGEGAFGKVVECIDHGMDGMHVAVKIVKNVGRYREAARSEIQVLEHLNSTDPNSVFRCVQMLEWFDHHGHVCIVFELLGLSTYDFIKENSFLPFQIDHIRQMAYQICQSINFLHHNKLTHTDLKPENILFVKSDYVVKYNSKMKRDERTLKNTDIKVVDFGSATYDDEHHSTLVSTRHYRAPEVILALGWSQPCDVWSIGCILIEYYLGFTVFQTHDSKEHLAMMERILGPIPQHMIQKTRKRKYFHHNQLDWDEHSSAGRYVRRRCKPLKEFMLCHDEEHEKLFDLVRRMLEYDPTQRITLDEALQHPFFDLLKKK
Chain of Cytochrome P450 1A2 (Homo sapiens) (P05177 whole entry, looked up): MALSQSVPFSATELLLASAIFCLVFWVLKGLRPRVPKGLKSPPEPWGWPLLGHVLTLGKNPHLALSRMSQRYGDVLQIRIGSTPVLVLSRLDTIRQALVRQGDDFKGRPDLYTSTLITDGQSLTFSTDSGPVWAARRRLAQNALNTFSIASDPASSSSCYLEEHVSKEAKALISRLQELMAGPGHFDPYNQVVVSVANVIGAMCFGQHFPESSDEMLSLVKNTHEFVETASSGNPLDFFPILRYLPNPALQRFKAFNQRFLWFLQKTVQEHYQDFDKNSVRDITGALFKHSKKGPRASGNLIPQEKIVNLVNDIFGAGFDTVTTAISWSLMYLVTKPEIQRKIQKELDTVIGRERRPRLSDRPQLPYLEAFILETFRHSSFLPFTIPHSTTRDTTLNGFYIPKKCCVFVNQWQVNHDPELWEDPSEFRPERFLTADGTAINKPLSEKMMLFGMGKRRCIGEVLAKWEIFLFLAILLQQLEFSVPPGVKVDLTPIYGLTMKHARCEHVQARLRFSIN
Chain of Lysosomal acid glucosylceramidase (Homo sapiens) (P04062 whole entry, looked up): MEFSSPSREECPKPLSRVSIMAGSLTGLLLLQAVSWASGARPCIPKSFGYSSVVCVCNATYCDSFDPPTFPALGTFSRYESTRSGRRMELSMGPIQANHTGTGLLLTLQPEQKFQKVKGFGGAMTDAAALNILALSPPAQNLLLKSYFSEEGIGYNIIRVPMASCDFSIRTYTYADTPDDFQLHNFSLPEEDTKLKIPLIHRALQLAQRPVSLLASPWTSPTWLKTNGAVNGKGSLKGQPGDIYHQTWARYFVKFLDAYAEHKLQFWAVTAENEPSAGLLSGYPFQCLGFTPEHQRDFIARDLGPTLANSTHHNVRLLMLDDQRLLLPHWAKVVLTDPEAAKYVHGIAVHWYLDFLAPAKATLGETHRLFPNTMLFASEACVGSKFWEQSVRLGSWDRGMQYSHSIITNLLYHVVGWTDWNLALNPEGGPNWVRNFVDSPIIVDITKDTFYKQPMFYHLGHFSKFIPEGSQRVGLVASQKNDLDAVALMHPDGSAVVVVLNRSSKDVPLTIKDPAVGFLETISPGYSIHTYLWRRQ
Chain of Cytochrome P450 3A4 (Homo sapiens) (P08684 whole entry, looked up): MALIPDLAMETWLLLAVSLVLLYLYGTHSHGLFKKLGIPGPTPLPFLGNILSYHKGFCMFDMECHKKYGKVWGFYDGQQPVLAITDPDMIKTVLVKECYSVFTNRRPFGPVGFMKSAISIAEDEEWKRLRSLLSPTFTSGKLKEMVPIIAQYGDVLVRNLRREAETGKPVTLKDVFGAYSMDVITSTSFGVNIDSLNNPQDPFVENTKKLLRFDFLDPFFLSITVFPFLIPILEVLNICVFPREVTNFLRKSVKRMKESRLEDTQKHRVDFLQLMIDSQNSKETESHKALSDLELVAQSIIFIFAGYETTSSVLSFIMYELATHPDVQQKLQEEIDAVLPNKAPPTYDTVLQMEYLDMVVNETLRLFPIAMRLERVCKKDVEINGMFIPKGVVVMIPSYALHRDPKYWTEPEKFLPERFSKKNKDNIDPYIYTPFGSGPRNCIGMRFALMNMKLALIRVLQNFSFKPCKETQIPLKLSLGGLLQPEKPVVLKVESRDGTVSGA

| Compound | Potency [1] | activity change, negative = inhibition [2] [%] | Potency [3] | activity change, negative = inhibition [4] [%] | activity, negative = inhibition [5] [%] | Potency [6] [µM] | Potency [7] [µM] | Potency [8] | Potency [9] | activity change, negative = inhibition [10] | Potency [11] | activation [12] [%] | Potency [13] | Potency [14] | outcome [15] | Potency [16] | Potency [17] | Potency [18] | Potency [19] |
| --- | --- | --- | --- | --- | --- | --- | --- | --- | --- | --- | --- | --- | --- | --- | --- | --- | --- | --- | --- |
| CS(=O)(=O)Nc1cccc(-c2cc(Nc3ccccc3)ncn2)c1 | > 11.4 µM | -27.9 | 0.398 µM (active) | 10.9 | 3.87 | > 46 | > 46 | inactive | inactive | 56.3% [at 2.29 µM] | inactive | -13.8 | 35.5 µM (active) | inactive | inactive |  |  |  |  |
| COc1ccccc1-c1cncnc1NCc1cccs1 | > 11.4 µM | 0.247 | 3.16 µM (active) | -3.21 | -6.68 | > 46 | > 46 | inactive |  |  | inactive |  |  | inactive | inactive | 0.398 µM (active) | 2 µM (active) | inactive |  |
| CN(C)C(=O)c1ccc(-c2cncnc2-n2ccnc2)cc1 | > 11.4 µM | -3.64 | 20 µM (active) | 13 | 3.39 | > 46 | > 46 | inactive | inactive |  | inactive |  |  | inactive | inactive |  |  | inactive |  |
| CNc1nc(-c2cccc(C#N)c2)nc2ccccc12 | > 11.4 µM | -15.2 | 0.0794 µM (active) | 2.31 | 6.92 | > 46 | > 46 | inactive | inactive |  | inactive |  | 11.2 µM (active) | inactive | inactive |  | 7.94 µM (active) |  |  |
| COc1ccc2[nH]cc(CCNc3ccnc(-c4ccc5c(c4)OCO5)n3)c2c1 | 7.76 µM (active) | -11.1 | 0.631 µM (active) | -4.51 | -13.4 | > 46 | > 46 | inactive | inactive |  | inactive |  |  | inactive | inactive | 2.51 µM (active) | 0.631 µM (active) | inactive | 7.94 µM (active) |
| CN(Cc1ccco1)c1ccnc(-c2cccnc2)n1 | > 11.4 µM | 16.2 | 0.794 µM (active) | -13.4 | 17.8 | > 46 | > 46 | inactive | inactive |  | inactive |  |  | inactive | inactive |  |  | inactive | 7.94 µM (active) |
| Cc1noc(C)c1-c1nccc(NCc2ccccc2)n1 | > 2.29 µM | 0.193 | 0.794 µM (active) | -7.38 | -0.39 | > 46 | > 46 | inactive | inactive |  | inactive |  |  | 25.1 µM (active) | inactive | 5.01 µM (active) |  | inactive |  |
| COCCNc1nc(-c2c(C)noc2C)nc2ccccc12 | > 11.4 µM | 1.66 | 0.126 µM (active) | 22.9 | 17.6 | > 46 | > 46 | inactive | inactive |  | inactive |  |  | inactive | inactive |  |  | inactive |  |
| Cc1ccccc1-c1nc(N(C)C)c2ccccc2n1 | > 11.4 µM | 5.33 | 0.631 µM (active) | -0.255 | 6.41 | > 46 | > 46 | inactive | inactive |  |  |  |  | inactive | inactive |  |  | inactive |  |
| CN(C)C(=O)c1ccc(-c2ccc3ncnc(N4CCNCC4)c3c2)cc1 | > 11.4 µM | -26.4 | inactive | 4.61 | -3.14 | > 46 | > 46 | inactive | inactive |  |  |  |  | inactive | inactive |  |  | inactive |  |
| c1ccc(CNc2cc(-c3ccoc3)ncn2)cc1 | > 11.4 µM | -7.43 | 25.1 µM (active) | -2.19 | -2.59 | > 46 | > 46 | inactive | inactive |  | inactive |  |  | inactive | inactive |  |  | inactive |  |
| CN(C)C(=O)c1ccc(-c2ccc3ncnc(N4CCOCC4)c3c2)cc1 | > 11.4 µM | -25.6 | inactive | 11.5 | -8.9 | > 46 | > 46 | inactive | inactive |  | inactive |  |  | inactive | inactive |  |  | inactive |  |
